# Compound activity (PubChem BioAssay)
# M1 ag parental: M1 agonist counterscreen hit in parental CHO-K1 cells | Fluo-8 calcium fluorescence; scaled to maximal ATP response, vehicle zero | activation, % at 3 µM | 360,000 compounds, 0.48% hits | AID 602248; in the data active means activation above about 15%;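 further: untransfected CHO-K1 host cells lacking M1 receptor as counterscreen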
# CHRM1 agonist: activates human CHRM1 receptor. AID 588814. CHO-K1 hM1, Fluo-8 calcium fluorescence, agonist mode; 0% DMSO, 100% acetylcholine EC100. 360,000 compounds, 0.33% hits. activation, % at 3 µM. P11229;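 active means activation above the run's mean compound activation plus 3 SD, cut at about 16% in these data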;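 further: peak over basal fluorescence ratio within a 140 s kinetic read after compound addition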
# Target sequence (P11229 whole entry, looked up): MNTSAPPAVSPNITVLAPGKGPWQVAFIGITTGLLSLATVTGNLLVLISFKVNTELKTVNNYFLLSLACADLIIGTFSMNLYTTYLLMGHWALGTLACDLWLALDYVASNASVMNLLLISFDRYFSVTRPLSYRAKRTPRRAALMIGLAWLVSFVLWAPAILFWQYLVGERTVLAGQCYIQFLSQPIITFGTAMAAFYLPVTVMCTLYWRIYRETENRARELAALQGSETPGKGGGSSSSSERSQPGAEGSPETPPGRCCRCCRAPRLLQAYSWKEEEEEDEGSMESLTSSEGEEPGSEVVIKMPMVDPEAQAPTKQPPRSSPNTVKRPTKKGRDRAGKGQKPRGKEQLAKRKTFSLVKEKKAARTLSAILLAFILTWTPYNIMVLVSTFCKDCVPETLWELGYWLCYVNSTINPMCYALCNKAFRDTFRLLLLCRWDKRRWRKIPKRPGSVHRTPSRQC
# CHO-K1 Ca antag: nonselective inhibitor or artifact in parental CHO-K1 cells; 360,000 compounds, 0.6% hits; inhibition, % at 3 µM; AID 602250; ATP-induced calcium, Fluo-8 fluorescence;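 active means inhibition above a per-plate cutoff, the plate's mean sample inhibition plus 3 SD, cut at about 24% in these data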;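 further: 0% = DMSO plus EC80 ATP and 100% = DMSO alone without ATP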
# CHO-K1 Ca PAM: M1 PAM counterscreen hit in parental CHO-K1 cells. ATP EC20, Fluo-8 calcium fluorescence; 0% at ATP EC20, 100% at ATP max. activation, % at 3 µM. 360,000 compounds, 0.02% hits. AID 602247;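 active means activation above the run cutoff, the mean activation of all test compounds plus 3 SD, cut at about 40% in these data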;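 further: peak over basal fluorescence ratio in a 140 s read after ATP addition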
# M1 PAM: potentiates human M1 receptor response to acetylcholine; P11229; CHO-K1 hM1, Fluo-8 calcium fluorescence, ACh EC20; 0% = ACh EC20, 100% = maximal ACh; AID 588819; 360,000 compounds, 0.088% hits; activation, % at 3 µM; in the data active means activation above about 19%, passing the limit was not always enough
# CHRM1 antagonist: blocks human M1 muscarinic receptor | 360,000 compounds, 1.3% hits | P11229 | CHO-K1 hM1, Fluo-8 calcium fluorescence, ACh EC80 antagonist | AID 588852 | inhibition, % at 3 µM;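 active means percent inhibition above its own plate's cutoff, namely the mean of that plate's compound wells plus 3 SD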;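 further: peak over basal fluorescence ratio during 140 s after agonist addition; 0% = ACh EC80 plus DMSO and 100% = DMSO alone without agonist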
# The depositor's hits bear a star; nt = no result given; + = active, no number; ! = a repeat was not active. Compounds with a hit are over-represented: about 2.3% of the library has one in this group of screens.
SMILES,M1 ag parental,CHRM1 agonist,CHO-K1 Ca antag,CHO-K1 Ca PAM,M1 PAM,CHRM1 antagonist
NC(=O)c1ccc(C(F)(F)F)n(Cc2c(Cl)cccc2Cl)c1=O,7,0,-22,39,20*,-10
Nc1c(C(=O)NCCN2CCOCC2)c2nc3ccccc3nc2n1-c1cccc(F)c1,2,-4,-5,15,0,6
O=C(c1cc(Cl)cc(Cl)c1)N1CCC2CC1c1cc(N3CCCCC3)ccc12 (centres undefined),0,-11,2,8,-33,70*
O=C1[C@H]2[C@@H](c3ccc(C(F)(F)F)cc3)N[C@]3(CCCN(Cc4ccco4)C3=O)[C@H]2C(=O)N1Cc1ccccc1,1,-9,-8,10,1,-5
O=C(Nc1ccc(C(=O)NCCCN2CCN(c3ccc(F)cc3)CC2)cc1)C1=CSCCO1,13,17*,23,7,-1,-6
C=COC(=O)CSc1snc(SCC(=O)OC)c1C#N,0,-4,-6,11,6,-9
COc1ccc(C(=O)N/C(=C\c2cccc3ccccc23)C(=O)N2CCN(C)CC2)cc1,1,-5,-4,12,6,-1
C=CCN1C(=O)/C(=C/c2ccc(OC(C)=O)c(OCC)c2[N+](=O)[O-])SC1=S,12,7,25*,7,-2,17
CC1CCCN(CCSc2ccc(Cl)cc2)C1 (centres undefined),0,-7,4,-5,-25,37*
CCCC1C2C(=O)N(c3cccc(C)c3)C(=O)C2ON1c1ccccc1 (centres undefined),17*,0,0,7,4,-1
CC(NC(=O)CNC(=O)c1ccccc1F)c1ccc(-n2ccnc2)cc1 (centres undefined),1,0,-20,20,8,-11
COc1ccc(NC(=O)/C(C#N)=C\c2ccc(N3CCOCC3)o2)cc1,54*,69*,35*,-20,-36,31*
Cc1nnc(Nc2ccc(C(=O)N3CCOCC3)cc2)c2ccccc12,0,0,-20,19,27*,-45
O=C(COC(=O)c1ccc2ccccc2c1)NCc1ccccc1,0,-1,-9,17,6,-16
CCCCOC(=O)c1ccc(O)cc1,0,-6,-3,-6,-3,9
Cc1ccccc1C(=O)Nc1cccc(NC(=S)NC(=O)c2cccs2)c1,2,-2,3,14,1,-3
CC1(C(=O)NC2CCCC2)CCC(=O)N1CCOc1ccccc1 (centres undefined),0,-2,28*,3,4,6
CCOC(=O)C1CCN(C(=O)c2ccc3c(c2)C(=O)N(c2ccccc2C)C3=O)CC1,1,-6,-5,1,-2,3
CC1(Cc2ccccc2Cl)C(=O)Nc2ccc(OC(F)(F)F)cc21 (centres undefined),0,-2,-11,18,-3,-3
COc1ccc(/C=C2\CCCC3C2=NN(C(=O)c2scnc2C)C3c2ccc(OC)c(OC)c2)cc1OC (centres undefined),19*,-4,-1,17,10,-19
COc1cccc(NC(=O)CSc2nnc3ccc(-c4ccncc4)nn23)c1,0,-8,-5,5,3,-6
O=C1CC(=C(c2ccccc2)c2ccccc2)C(=O)N1CCCN1CCN(c2cccc(Cl)c2)CC1,0,-5,-19,22,-20,38*
CC1(C)CC(NC(=S)NC(=O)c2cc(Br)ccc2Cl)CC(C)(C)N1,0,22*,2,-4,11,-5
CC1CCCN(CCOCCOc2ccc(Br)cc2Cl)C1 (centres undefined),2,-12,-9,19,-27,42*
O=c1ccc2c(-c3ccccc3)c3ccc(O)cc3oc-2c1,533*,+,93*,-11,-30,104*
SMILES,M1 ag parental,CHRM1 agonist,CHO-K1 Ca antag,CHO-K1 Ca PAM,M1 PAM,CHRM1 antagonist
CCCS(=O)(=O)NC(=O)C1(C)CCN(C(=O)C2(c3ccc(Cl)cc3)CCCC2)C1 (centres undefined),0,-3,0,7,-1,2
CCCCCn1nc(C(=O)OCC(=O)c2c(N)n(C)c(=O)n(C)c2=O)c2ccccc2c1=O,1,-1,-15,19,8,-6
O=C(CN1CCc2cc3c(cc2C1)OCCCO3)Nc1ccc(S(=O)(=O)N2CCCC2)cc1,3,-3,-15,15,-22,50*
C=CCn1c(SCc2ccccc2F)nc2cc(C(=O)O)ccc2c1=O,0,-2,-3,7,4,-6
NC(=O)C[C@H](N)c1cn([C@@H](CC(N)=O)C(=O)N2CCNCC2)nn1,0,-1,-5,-11,4,-3
S=C(NCc1cccs1)Nc1cccc(Cl)c1,8,-2,-4,-12,-17,18
CCOc1ccc(OCC(=O)OC(C)C(=O)NC2CCCC2)cc1 (centres undefined),1,-1,-15,9,9,-8
COc1cccc(-c2cc(C(=O)N3CCN(c4ncccn4)CC3)c3ccccc3n2)c1,4,0,34*,-11,-11,45*
Cc1noc(C)c1S(=O)(=O)Nc1c(C)n(C)n(-c2ccccc2)c1=O,0,-1,31*,-6,5,3
COc1ccc(C(=O)N/C(=C\c2ccco2)C(=O)OCc2ccco2)cc1,0,-1,-9,11,14,-11
COC(=O)c1nn(-c2ccc(OC)cc2)c(=O)cc1NN,0,-11,-19,16,-19,59*
COc1ccc(Cl)cc1C(=O)CSc1nnnn1C1CCCCC1,0,-3,-1,5,-16,27*
Nc1nonc1-n1nnc(C(=O)N/N=C/c2ccccn2)c1CNc1ccccc1,1,-2,3,-10,-1,4
O=C1c2cc(S(=O)(=O)N(CCO)CCO)ccc2-c2ccc(S(=O)(=O)N(CCO)CCO)cc21,16*,0,3,18,9,-14
C(#Cc1ccccc1)C[N+]1(CC#Cc2ccccc2)CCCCC1,-1,-14,4,1,-36,60*
COc1ccc(OC)c(NC(=O)Nc2ccc3[nH]ccc3c2)c1,-1,5,59*,-8,15,-8
CCN(CC)S(=O)(=O)c1cccc(-c2nnc(SCCOc3ccccc3)o2)c1,1,0,47*,7,-4,-15
COc1ccc(CCN(C)C(=O)CCNS(=O)(=O)c2ccccc2C(F)(F)F)cc1OC,1,-2,-16,15,0,-3
